Compound activity from PubChem BioAssay.
A selection: hits, their analogues and other compounds. The true share with any hit is near 12%.
JMJD2A Tudor inh: inhibitors of human JMJD2A Tudor domain; Potency, µM (doses to about 114 µM), without a hit: at the highest dose activity change, negative = inhibition, usual class: inhibitors; 4.4% of 390,000 active; AlphaScreen JMJD2A-Tudor / H3K4me3 peptide binding; AID 504339; O75164; further: on the % scale 0 is the no-effect control and ±100 the full control effect; nearly all actives have a fitted effect of over 50% in size
BAZ2B block: inhibitors of human BAZ2B bromodomain; 4.4% of 360,000 active; AlphaScreen BAZ2B-H3K14Ac peptide displacement; Potency, µM (doses to about 114 µM), for the others: at the highest dose activity change, negative = inhibition, actives largely listed as inhibitors; AID 504333; further: on the % scale 0 is the no-effect control and ±100 the full control effect; nearly all actives have a fitted effect of over 60% in size
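Protein-peptide AlphaScreen: BAZ2B 50 nM, b-H3K14Ac 50 nM, 1x PBS pH 7.4 + 0.01% Tween-20. Preincubation 30 min RT; cpd 30 min RT (top 110 uM); beads 20 min RT, light-protected.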
Sfp inh: inhibitors of Bacillus subtilis Sfp phosphopantetheinyl transferase; Q9F4F7; Biochemical Sfp PPTase activity, qHTS; Potency, µM, without a hit: largest response in the series, negative = inhibition, usual class: inhibitors; 3.5% of 310,000 active; AID 1490;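 further: the enzyme is Sfp with the accession as filed and its product quenches rhodamine fluorescence; 0% = enzyme reaction without inhibitor and -100% = no enzyme wells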
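After 15 min at room temperature with compound, 15 nM Sfp received 5 uM rhodamine-CoA plus 12.5 uM BHQ-2-ybbR (50 mM Hepes pH 7.6, 10 mM MgCl2). Rate came from the fluorescence difference over 30 min, ex 525/em 598 nm.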
HP1b binding inh: HP1-beta chromodomain-methylated histone interaction inhibition. P83916. 0.56% of 390,000 active. Potency, µM (series often up to 114 µM), for inactives: top-dose activity change, negative = inhibition, usual class: inhibitors. AlphaScreen HP1-beta / biotin-H3K9me3 peptide binding; further: nearly all actives have a fitted effect of over 70% in size
Target sequence (P83916 whole entry, looked up): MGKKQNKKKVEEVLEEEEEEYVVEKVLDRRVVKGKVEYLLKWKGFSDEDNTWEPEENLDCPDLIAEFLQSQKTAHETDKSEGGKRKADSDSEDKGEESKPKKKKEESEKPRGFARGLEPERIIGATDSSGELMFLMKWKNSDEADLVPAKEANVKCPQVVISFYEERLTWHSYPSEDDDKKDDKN
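AlphaScreen: HP1-beta (50 nM) preformed 30 min with biotin-H3(1-18)K9me3 peptide (50 nM) in PBS pH 7.4, 0.01% Tween-20. Compound added for 30 min at RT, then streptavidin donor/nickel chelate acceptor beads (10 ug/mL) for 30 min.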
L3MBTL1 inh: blocks human L3MBTL1; Q9Y468; AlphaScreen L3MBTL1–H3K9me1 peptide binding; Potency, µM (titrated, usually from 57.1 µM), for inactives: top-dose activity, negative = inhibition, usual class: inhibitors; 0.66% of 230,000 active; AID 485360; further: on the % scale 0 is the no-effect control and ±100 the full control effect; nearly all actives have a fitted effect of over 60% in size
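First, the protein-peptide complex forms for 30 min at room temperature (L3MBTL1 50 nM, biotinylated H3K9me1 peptide 75 nM). Next, compounds are pin-transferred and incubated 30 min. Finally, AlphaScreen beads are added and read after 30 min.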
G9a inh: blocks human histone lysine methyltransferase G9a; 8.8% of 350,000 active; Potency, µM (top dose mostly 102 µM), for the others: at the top dose activity, negative = inhibition, most hits filed as inhibitors; AID 504332; G9a H3K9 monomethylation, AlphaScreen, 2 h; Q96KQ7; further: on the % scale 0 is the no-effect control and ±100 the full control effect; nearly all actives have a fitted effect of over 75% in size
Target sequence (Q96KQ7 913-1193 limits assumed): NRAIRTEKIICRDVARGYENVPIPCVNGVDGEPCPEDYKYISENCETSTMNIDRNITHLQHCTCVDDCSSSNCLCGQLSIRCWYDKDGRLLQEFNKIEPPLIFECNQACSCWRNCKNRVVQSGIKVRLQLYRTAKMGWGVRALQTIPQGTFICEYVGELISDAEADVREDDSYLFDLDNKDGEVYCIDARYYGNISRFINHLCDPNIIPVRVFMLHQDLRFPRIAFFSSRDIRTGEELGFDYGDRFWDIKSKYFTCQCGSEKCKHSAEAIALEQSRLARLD
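AlphaScreen detection with an anti-monomethyl H3K9 antibody quantified product after a 2 h room-temperature reaction containing 500 nM biotinylated H3K9 peptide, 20 µM SAM and 20 nM enzyme, which had been preincubated 15 min with compound.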
Numbers without * were called inactive; ? = inconclusive; nt = no result given; ! = not confirmed by another sample; [ ] = another dose, or the depositor's remark. The call rests on the fitted dose curve; in most records, active means well fitted curve in the direction sought with a large enough effect; inconclusive means small, poorly fitted or top-dose-only effect, or another doubt; inactive means no such curve, though single readings can be large; an effect the other way counts as inactive or inconclusive. Potency means the concentration at half of the fitted maximal effect.

SMILES	JMJD2A Tudor inh	BAZ2B block	Sfp inh	HP1b binding inh	L3MBTL1 inh	G9a inh
O=C1NNC(c2ccccc2)=N/C1=C\c1ccco1	?	71µM*	35µM*	-12%	?	nt
CN(C)CCNC(=O)C(=O)NCC(c1cccnc1)N1CCN(c2ccccc2)CC1 (stereo not given)	-27%	-10%	nt	7%	nt	-9%[59 µM]
COc1ccc(NC(=O)N2CCc3ccccc3C2)cc1	-14%	-10%	9%	30%	nt	5%
c1ccc(CSc2ncccn2)cc1	9%	10%	-18%	19%	8%	25µM*
Cc1cccc(NN=C2c3ccccc3-c3ccccc32)c1	-24%	-14%	1%	15%	-6%	32µM*
COc1ccc(S(=O)(=O)c2c(O)c3ccc(C(=O)Nc4ccc(F)cc4)cc3[nH]c2=O)cc1	50µM*	-29%	30%	-1%	nt	5%[59 µM]
O=C1CCC(=O)N1c1ccc(-c2nc3sc4c(c3c(=O)o2)CCC4)cc1	-25%	0%	10%	15%	-1%	11%[12.7 µM]
CC(=O)c1cccc(NC2c3ccccc3C(=O)N2Cc2ccc3c(c2)OCO3)c1 (stereo not given)	-17%	-2%	3%	25%	15%	?
O=S(=O)(O)c1cc(O)c2cc(Nc3ccccc3)ccc2c1	14µM*	nt	nt	35µM*	nt	nt
Cc1cc2c(cc1C)C(=O)NC(C)(C)C2	-7%	?	-8%	12%	nt	8%[59 µM]
COc1cc(NC(=S)NC2CC(C)(C)NC(C)(C)C2)c(OC)cc1Cl	-18%	-30%	8%	38%	-9%	50µM*
CCOC(=O)C1(CCOC)CCN(Cc2ccncc2)CC1	-13%	-3%	18%	29%	4%	50µM*
COc1ccc(-c2nc(CS(=O)CC(=O)NC3CCCC(C)C3C)c(C)o2)cc1OC (stereo not given)	-5%	-4%	-2%	27%	nt	56µM*
CC(C)c1nnc(NC(=O)c2cnccn2)s1	1.1µM*	40µM*	-72%	9%	25%	?
CCCCCC(=O)N/N=C/c1ccc([N+](=O)[O-])o1	-22%	-10%	-2%	-2%	nt	11%[59 µM]
CC(C)(C)c1cc(NC(=O)CSc2nnc(NCc3ccccc3)s2)n(-c2ccccc2)n1	-19%	16%	22%	39%	8%	-9%
O=C(C1CCN(c2nnc(-n3cccc3)s2)CC1)N1CCN(Cc2ccc3c(c2)OCO3)CC1	-30%	?	-8%	26%	?	?
Cc1ccc(SCC(=O)OCC(=O)N(CCC#N)c2ccccc2)cc1C	?	13%	nt	53%	1%	56µM*
CCCCC1(C)OC(=O)C(=Cc2ccc(SC)cc2)C(=O)O1 (stereo not given)	2%	-3%	20%	29%	nt	-1%[59 µM]
C/C(=N\NC(=O)c1cccc(N/N=C(\C)c2ccco2)c1)c1ccco1	?	-30%	5%	-1%	-29%	35µM*
O=C(N/N=C/c1ccccn1)c1ccc(NC(=O)c2ccccc2Cl)cc1	-29%	-3%	-12%	-1%	nt	3%
CCCc1nnc(NC(=O)CCS(=O)(=O)Cc2ccccc2)s1	-7%	7%	-12%	15%	nt	45µM*
CCOc1cc(-c2nc(-c3ccccc3)c(-c3cc([N+](=O)[O-])ccc3C)[nH]2)ccc1O	?	?	20%	-30%	nt	14µM*
CN(C)c1ccc(NC(=O)c2cccc(C(=O)Nc3ccc(N(C)C)cc3)n2)cc1	16µM*	7.9µM*	-24%	40µM*	?	3.2µM*
COc1ccc(CN(Cc2ccccc2)C(=O)c2cccc(C#N)c2)cc1COc1ccc(NC(C)=O)cc1	-35%	nt	nt	38%	nt	nt
SMILES	JMJD2A Tudor inh	BAZ2B block	Sfp inh	HP1b binding inh	L3MBTL1 inh	G9a inh
COc1ccc(-c2cc3ccc(O)c(CN4CCC(C)CC4)c3oc2=O)cc1	?	45%	nt	48%[57 µM]	nt	56%[59 µM]
CCNc1nc(SCC(=O)Nc2ccccc2)nc(N2CCOCC2)n1	-20%	-1%	6%	-6%	nt	13%
Cc1ccc(NC(=O)Cn2c(O)c(N=NS(=O)(=O)c3ccc(C)cc3)c3ccccc32)cc1	25µM*	-39%	-4%	-1%	7%	2.5µM*
CCc1ccc2c(c1)Sc1ccccc1CC2N1CCN(C)CC1 (stereo not given)	-35%	nt	nt	-9%	nt	nt
COc1cc(OC)c(OC)cc1/C=N/n1c(COc2ccccc2)n[nH]c1=S	18µM*	-32%	45µM*	?	nt	?
CCCCCCCCCCCCCC/C(C(=O)O)=C(\C)C(=O)O	nt	nt	-15%	nt	nt	nt
C/C=C(\C)C(=O)O[C@H]1C[C@@]2(C)CCC(C(C)C)C2(O)CC[C@@]1(C)O (stereo not given in full)	nt	nt	11%	nt	nt	nt
C/C(=N\Nc1ccc(Cl)c(C(=O)O)c1)c1ccc[nH]1	?	?	11%	11%	28µM*	25µM*
COc1ccccc1CNc1ncncc1-c1ccccc1OC	nt	nt	-29%	nt	nt	-25%[0.501 µM]
COCCn1c(C)cc(/C=C2\NC(=S)N(C)C2=O)c1C	-51%	50µM*	-9%	?	-11%	10µM*
CN1CCc2c(sc(/N=C/c3cc(C(C)(C)C)ccc3O)c2C#N)C1	?	?	71µM*	-14%	-26%	?
Cc1ccc(Cn2c(CN3CCC(C(=O)NCc4cccnc4)CC3)cc3ccccc32)cc1	?	?	nt	-17%	nt	-36%[59 µM]
CCOc1ccc(N(C)Cc2cc(=O)oc3ccc(OCC)cc23)cc1	?	18µM*	1%	-37%	nt	10µM*
O=C(COC(=O)c1ccccc1Nc1cccc(C(F)(F)F)c1)NCc1ccco1	56µM*	45µM*	-5%	?	?	28µM*
COc1ccc(N2Cc3ccccc3C2=NC(=O)c2cncc(Br)c2)cc1	?	-30%	11%	11%	-3%	32µM*
CN(CCOc1ccccc1)CC(=O)Nc1ccc(Cl)cc1[N+](=O)[O-]	0.79µM*	13µM*	50µM*	25µM*	-22%	3.5µM*
COc1cccc(CN2CCNC(=O)C2CC(=O)NC2CCOCC2)c1OC (stereo not given)	-2%	19%	-5%	38%	nt	45µM*
CCSC1=NC2(CCN(C(=O)NC3CCCCC3)CC2)N=C1c1ccc(C)c(C)c1	-11%	-1%[57.1 µM]	nt	29%	nt	-24%[59 µM]
COc1ccc(-c2nc(SC(CC(=O)NCc3ccccc3)c3ccc(OC)c(OC)c3)n[nH]2)cc1 (stereo not given)	-19%	-20%	7%	15%	6%	45µM*
O=C(NCCC1=CCCCC1)C1CCN(C(=O)N2CCOc3ccccc32)CC1	-16%	-4%	nt	19%	nt	-10%[59 µM]
